Screen size: about 220,000 compounds; about 530 (0.24%) were called active. Cut-off read from the data, not from the text of the source: active = inhibition above about 13%; inconclusive = no clear call, values can overlap the other calls; inactive = below that. The sample as a whole holds a higher share of actives than the screen did. Potency and affinity values are given separately.

Bifunctional protein GlmU (Mycobacterium tuberculosis (strain ATCC 25618 / H37Rv)), sequence (P9WMN3 whole entry, looked up): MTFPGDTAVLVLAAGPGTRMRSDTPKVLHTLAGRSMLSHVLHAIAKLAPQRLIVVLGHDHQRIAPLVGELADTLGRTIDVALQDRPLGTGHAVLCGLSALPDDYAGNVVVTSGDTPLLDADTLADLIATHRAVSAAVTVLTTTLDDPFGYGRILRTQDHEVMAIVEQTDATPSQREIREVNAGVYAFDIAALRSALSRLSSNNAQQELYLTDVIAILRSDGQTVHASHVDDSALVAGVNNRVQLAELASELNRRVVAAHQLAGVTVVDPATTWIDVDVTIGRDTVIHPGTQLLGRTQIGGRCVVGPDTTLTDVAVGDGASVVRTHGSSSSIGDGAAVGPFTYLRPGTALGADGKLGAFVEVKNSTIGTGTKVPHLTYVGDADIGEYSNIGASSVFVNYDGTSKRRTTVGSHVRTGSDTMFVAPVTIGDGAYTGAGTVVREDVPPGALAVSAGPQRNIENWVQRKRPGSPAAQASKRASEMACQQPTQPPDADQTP

This assay addresses Bifunctional protein GlmU (Mycobacterium tuberculosis (strain ATCC 25618 / H37Rv)) (UniProt P9WMN3). Kind of assay: inhibition of mycobacterial GlmU enzyme – biochemical, glucosamine-1-phosphate acetyltransferase (AID 1376).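 Note: 0% = complete reaction with vehicle and 100% = reaction without substrate.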 The settings on record: M. tuberculosis GlmU acetyltransferase enzyme assay; hits give high values;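 tested at 30 µM in the primary screen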.
For orientation: inhibition means the drop in the measured response relative to a control, in per cent. With `Cc1cc(/C=C2\SC(=S)NC2=O)c(C)n1C`, the inhibition was 5.92% (inactive). `Cc1cc2c(o1)CC(C)(C)CC2=O`: the inhibition was 1.91% (inactive). For `COCCn1c(SCC(=O)c2[nH]c(C)c(C(C)=O)c2C)nc2ccccc21` the value was 3.37% (inactive); for `Cc1ccc(S(=O)(=O)C(C#N)c2nc3ccccc3nc2OCCO)cc1` (stereo unspecified), 2.66% (inactive). In the case of `COc1ccc2cc(-c3[nH]ncc3CN3CCCCO3)ccc2c1` it was -2.52% (inactive). On to `COc1ccc(-c2cc3nc(-c4ccccc4)cc(N4CCC5(CC4)OCCO5)n3n2)cc1`, for which the inhibition is 5.97% (inactive). For the compound `Cc1c(Nc2cc(N3CCOCC3)c3nonc3c2[N+](=O)[O-])c(=O)n(-c2ccccc2)n1C`, the inhibition was -3.88% (inactive). Turning to `Cc1ccc(Nc2c(-c3ccc(N4CCOCC4)cc3)nc3cnccn23)cc1`, the inhibition is -2.79% (inactive). As for `CC(C)S(=O)(=O)C/C(N)=N/OS(=O)(=O)c1ccc(Cl)cc1`, the inhibition is 0.64% (inactive). In the case of `CCOc1ccc(-n2c(C)nnc2SCC(=O)N(CC)CC)cc1` it was -6.69% (inactive); in that of `COc1ccc2nc3sc(C(=O)NCCN4CCc5ccccc5C4)cc3cc2c1`, 15% (active); in that of `Cn1c(SCC(=O)N/N=C/C=C/c2ccco2)nc2ccccc21`, 13% (active).

For `Cc1ccc(SC(C)c2nc(-c3cccnc3)no2)cc1` (stereo unspecified), the inhibition is -3.18% (inactive). As to `CN(C(=O)CC(=O)Nc1ccc(Cl)c(Cl)c1)c1ccccc1`, the inhibition is 0.26% (inactive). With `Cc1ccc(-n2nc3c(c2NC(=O)CCC2CCCCC2)CS(=O)C3)cc1` (stereo unspecified), the inhibition is 4.09% (inactive). For `CC(C)(C)NC(=S)Nc1ccc(Nc2ccccc2)cc1` the value was 13.4% (active); for `CCOc1cc(S(=O)(=O)NCCc2ccccc2C)c(OCC)cc1-n1cnnn1`, 1.72% (inactive); for `Cc1ccc(S(=O)(=O)Nc2nccs2)cc1[N+](=O)[O-]`, -3.62% (inactive). Regarding `CSc1cccc(NC(=O)C2CCCN2S(=O)(=O)c2ccc(Br)s2)c1` (stereo unspecified), the inhibition was 7.56% (inactive). As to `COC(=O)C(C(=O)OC)c1ncccc1[N+](=O)[O-]`, the inhibition was 3.41% (inactive).

In the case of `O=C1S/C(=C\c2ccc(Cl)cc2)C(=O)N1CCn1cnnn1`, the inhibition is -3.11% (inactive).

As for `COC(=O)c1c(C)oc2cc(Br)c(OCC(=O)C(C)(C)C)cc12`, the inhibition is -1.38% (inactive). For `CCc1cccc(C)c1NC(=S)N(CCN(C)C)C(C)c1ccco1` (stereo unspecified) the value was -1.5% (inactive); for `Cc1ncc(S(=O)(=O)c2ccccc2)c(-c2ccccc2Cl)n1`, 4.86% (inactive).

Take `Cc1ccc(NC(=O)N2CCC(NC(=O)C(C)(C)C)CC2)cc1`: the inhibition is 2.86% (inactive).

`Cc1ccc(C(=O)NCC(=O)OCC(=O)c2ccc(C)c([N+](=O)[O-])c2)cc1`: the inhibition was -3.78% (inactive). Turning to `CCOc1cccc(CNCc2ccc(C(=O)O)cc2)c1`, the inhibition is -1.27% (inactive). With `Cc1ccc(N2C(=O)NC(=O)/C(=C/c3ccc(-c4ccc(C(=O)O)c(Cl)c4)o3)C2=O)cc1`, the inhibition was 6.82% (inactive). Consider `CCCC(=O)NNc1cc(=O)c2c(=O)n(C)c(=O)n(C)c2[nH]1`, for which the inhibition is -0.71% (inactive). For the compound `COc1cc(Nc2ncnc(N)n2)cc(OC)c1OC`, the inhibition was 3.26% (inactive). In the case of `O=C(CSc1nnc(-c2ccco2)c(-c2ccco2)n1)c1ccccc1` it was 0.16% (inactive); in that of `CN1CCc2nc(SCc3ccccc3Br)c(C#N)cc2C1`, -4.18% (inactive); in that of `COCc1cc(C)nc(SCC(=O)Nc2ccccc2C)c1C#N`, 2.63% (inactive).

As for `O=c1[nH]c(=S)[nH]c(O)c1C(c1ccccn1)c1c(O)[nH]c(=S)[nH]c1=O`, the inhibition is 9.35% (inactive). For the compound `CCN(CC)S(=O)(=O)c1ccc2nc(CCl)[nH]c2c1`, the inhibition is -0.14% (inactive). `CCC1=C(OC(=O)N(CC)CC)N2C(=O)OC(=NCC3CC3)[C@]2(C)[C@H]2C1=CC[C@H]1C(=O)N(CC)C(=O)[C@H]12`: the inhibition is 1.38% (inactive). For `CCC(C)OC(=O)C[N+](C)(C)CCOC1CC2CCC1(C)C2(C)C` (stereo unspecified) the value was -2.89% (inactive); for `C=CCN1C(=NC(=O)CCC(=O)O)SC2CS(=O)(=O)CC21` (stereo unspecified), 0.93% (inactive); for `COc1ccc(Nc2ccc(Cl)cc2)c(C(=O)O)c1`, 11.1% (inactive). As to `O=C(O)c1cccc2c1C(=O)c1ccccc1C2=O`, the inhibition is -4.06% (inactive).

Turning to `CCN(CC)C(=O)Cc1c(O)c2ccccc2[nH]c1=O`, the inhibition was 1.17% (inactive). As for `Cn1c2ccccc2c2cc(C(=O)N3CCN(CCO)CC3)sc21`, the inhibition was 12.8% (active). For `COc1ccc(/C=C/C(=O)OCC(=O)NC(=O)NC(C)(C)C)cc1` the value was 1.36% (inactive); for `O=C(O)CCCN1C(=O)c2ccc(C(=O)c3cccc([N+](=O)[O-])c3)cc2C1=O`, 2.64% (inactive); for `CCOc1ccc2c(c1)C(=O)c1cc(OCC(=O)O)ccc1-2`, -3.72% (inactive). In the case of `O=C(NCc1cccs1)c1csc2c1CCCCC2` it was 1.69% (inactive). In the case of `CCOC(=O)C1=C(N)OC2=C(C(=O)CCC2)C12C(=O)N(C)c1ccccc12` (stereo unspecified) it was 2.06% (inactive); in that of `COCc1cc(C)nc(SCC(=O)Nc2cccc(C)c2C)c1C#N`, 3.01% (inactive); in that of `Cc1cc(C)n(-c2ccc(Oc3ccccc3)c(S(=O)(=O)O)c2)n1`, 12.6% (inactive).

For the compound `O=C(Nc1cc2c(ccc3ccccc32)oc1=O)C1CCCCC1`, the inhibition was 0.95% (inactive). `COCCn1cnnc1SCC(=O)Nc1cccc(S(=O)(=O)N2CCCCCC2)c1`: the inhibition was 1.58% (inactive). In the case of `COC(=O)Cc1ccc(NC(=S)NCCO)cc1` it was -2% (inactive); in that of `COc1ccc(NC2(C#N)CCCCC2)cc1`, -1.99% (inactive). For `CCS(=O)(=O)c1ccc(O)c(NC(=O)/C=C/c2ccc(Cl)cc2)c1` the value was 0.22% (inactive). For `COc1ccc(NC(=O)C(CCS(C)(=O)=O)NC(C)=O)cc1` (stereo unspecified), the inhibition was 18.3% (active).

Turning to `O=C1N/C(=C/c2cccn2-c2ccccc2)C(=O)N1Cc1ccc(F)cc1`, the inhibition was 1.54% (inactive). As to `CSc1cccc(NC(=O)CN(Cc2ccc(Cl)cc2)S(C)(=O)=O)c1`, the inhibition is -1.38% (inactive). In the case of `Cc1cc(C(=O)N/N=C/c2sc(N3CCOCC3)nc2-c2ccccc2)c(C)o1` it was 6.62% (inactive). With `COc1ccc(C(=O)N2CCCC(c3nc(-c4cccs4)no3)C2)cc1OC` (stereo unspecified), the inhibition was 13.1% (active). Regarding `CCn1c(Cl)c(C=O)s/c1=N\S(=O)(=O)c1ccccc1`, the inhibition is 5.14% (inactive). Consider `CS(=O)(=O)C1=NSC2=NC(=O)/C(=C\c3ccc(-c4ccccc4)o3)C(=N)N21`, for which the inhibition was -0.37% (inactive).
